Measured values taken from PubChem BioAssay (EPA / NIEHS).
Where “and” joins values, the source holds several entries; their conditions need not be identical. Identical values can stand only once. Results filed as inconclusive are left out. Some structures have more than one record in an assay (separate samples or runs), and their calls can disagree. Calls of active or inactive are those of the source. The calls were made as follows, unless noted: active = hit-call score of the fitted dose curve at least 0.9, where 1 is the maximum; inconclusive = response in the unintended direction; inactive = score below 0.9.

Experiments:
[1] = biological target: Peroxisome proliferator-activated receptor gamma (Homo sapiens) (UniProt P37231); experiment: NVS_NR_hPPARg: NovaScreen (NVS) Nuclear Receptor Binding Assay for human Peroxisome Proliferator-activated Receptor gamma (PPARg) (AID 2283370)
Chain of Peroxisome proliferator-activated receptor gamma (Homo sapiens) (P37231 whole entry, looked up, the tested form may be a part): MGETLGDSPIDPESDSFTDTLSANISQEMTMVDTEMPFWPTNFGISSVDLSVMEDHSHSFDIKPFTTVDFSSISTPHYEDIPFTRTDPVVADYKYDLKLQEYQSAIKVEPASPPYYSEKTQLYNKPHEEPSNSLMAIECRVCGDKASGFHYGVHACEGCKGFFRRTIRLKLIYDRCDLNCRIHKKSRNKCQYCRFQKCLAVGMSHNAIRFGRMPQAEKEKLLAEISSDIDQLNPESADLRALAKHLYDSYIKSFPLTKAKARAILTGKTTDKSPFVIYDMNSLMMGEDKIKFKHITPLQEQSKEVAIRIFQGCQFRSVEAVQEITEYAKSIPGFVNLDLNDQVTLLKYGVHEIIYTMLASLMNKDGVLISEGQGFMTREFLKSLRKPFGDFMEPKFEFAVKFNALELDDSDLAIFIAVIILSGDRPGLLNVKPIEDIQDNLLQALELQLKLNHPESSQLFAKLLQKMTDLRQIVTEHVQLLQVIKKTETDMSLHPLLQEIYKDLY
In short: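 Fluorescence polarization readout of ligand binding to extracted human PPARg, measured at 2 h. Duplicate single-point screen at 25 uM, then concentration-series retesting; activity defined as signal loss versus DMSO.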

[2] = biological target: Estrogen receptor beta (Homo sapiens) (UniProt Q92731); experiment: OT_ER_ERbERb_1440: Odyssey Thera (OT) 24-hour HEK293T Protein-Complementation Assay for Estrogen Receptor-beta/-beta Homodimer (AID 2283380);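 also: fluorescence gain from ER beta LBD homodimer complementation read by laser scanning cytometry; scored as signal increase over DMSO baseline for both agonists and antagonists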
Chain of Estrogen receptor beta (Homo sapiens) (Q92731 whole entry, looked up, the tested form may be a part): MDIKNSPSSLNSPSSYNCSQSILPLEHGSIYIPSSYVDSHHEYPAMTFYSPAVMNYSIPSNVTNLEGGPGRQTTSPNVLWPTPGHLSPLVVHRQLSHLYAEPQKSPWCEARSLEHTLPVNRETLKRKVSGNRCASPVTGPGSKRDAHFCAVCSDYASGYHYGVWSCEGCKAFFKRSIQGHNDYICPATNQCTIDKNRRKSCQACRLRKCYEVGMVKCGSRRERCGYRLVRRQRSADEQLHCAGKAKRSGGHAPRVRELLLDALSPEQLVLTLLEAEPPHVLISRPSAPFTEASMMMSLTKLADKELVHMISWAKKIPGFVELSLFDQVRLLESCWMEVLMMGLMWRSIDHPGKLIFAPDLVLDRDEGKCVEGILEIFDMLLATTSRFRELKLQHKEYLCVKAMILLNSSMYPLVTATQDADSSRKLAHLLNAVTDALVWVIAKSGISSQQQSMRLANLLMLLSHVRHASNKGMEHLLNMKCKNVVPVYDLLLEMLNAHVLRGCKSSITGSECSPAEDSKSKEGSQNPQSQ
In short: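 HEK293T cells stably expressing human ER-beta LBD (aa 310-547) PCA homodimer pair, dosed 24 h; formaldehyde-fixed, Draq5-stained. Readout: increase in nuclear (agonist) or nuclear plus cytoplasmic (antagonist) fluorescence intensity versus DMSO, gain-of-signal fitting.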

[3] = biological target: Estrogen receptor (Homo sapiens) (UniProt P03372); experiment: OT_ERa_GFPERaERE_0480: Odyssey Thera (OT) 8-hour HeLa Transcription Induction Assay for Estrogen Receptor (AID 2283381; active = hit-call score of the fitted dose curve at least 0.9, where 1 is the maximum; inactive = score below 0.9)
Chain of Estrogen receptor (Homo sapiens) (P03372 whole entry, looked up): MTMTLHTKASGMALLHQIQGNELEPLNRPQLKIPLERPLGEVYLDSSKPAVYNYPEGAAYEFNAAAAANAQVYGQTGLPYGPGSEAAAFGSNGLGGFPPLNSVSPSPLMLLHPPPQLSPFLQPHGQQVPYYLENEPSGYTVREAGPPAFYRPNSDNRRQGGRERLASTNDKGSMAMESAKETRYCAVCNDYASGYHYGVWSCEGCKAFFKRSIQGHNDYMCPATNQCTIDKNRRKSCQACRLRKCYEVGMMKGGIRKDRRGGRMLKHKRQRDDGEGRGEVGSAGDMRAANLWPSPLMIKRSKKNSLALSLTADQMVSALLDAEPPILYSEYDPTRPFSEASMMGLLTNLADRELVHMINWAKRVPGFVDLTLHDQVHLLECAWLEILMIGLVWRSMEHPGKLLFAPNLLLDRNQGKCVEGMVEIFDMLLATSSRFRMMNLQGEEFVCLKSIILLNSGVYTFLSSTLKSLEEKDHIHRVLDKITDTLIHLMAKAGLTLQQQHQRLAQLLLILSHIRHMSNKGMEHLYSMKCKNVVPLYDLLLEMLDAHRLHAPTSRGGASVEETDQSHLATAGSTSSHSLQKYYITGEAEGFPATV
In short: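 Fluorescence microscopy with high-content image analysis measures ERE-driven GFP induction in HeLa cells at 8 h post-dose. Increases fitted against DMSO baseline.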

[4] = biological target: Estrogen receptor (Homo sapiens) (UniProt P03372); experiment: OT_ERa_GFPERaERE_0120: Odyssey Thera (OT) 2-hour HeLa Transcription Induction Assay for Estrogen Receptor (AID 2283382)
In short: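 Fluorescence-microscopy images of the GFP-ERα/ERE reporter, scored by high-content image algorithms, give the readout. HeLa exposure lasted 2 h, and only signal increase over DMSO was fitted.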

[5] = biological target: Retinoic acid receptor RXR-alpha (Homo sapiens) (UniProt P19793); experiment: OT_NURR1_NURR1RXRa_0480: Odyssey Thera (OT) 8-hour HEK293T Protein Complementation Assay for Nurr1/retinoid X receptor (RXR) (AID 2283385)
Chain of Retinoic acid receptor RXR-alpha (Homo sapiens) (P19793 whole entry, looked up, the tested form may be a part): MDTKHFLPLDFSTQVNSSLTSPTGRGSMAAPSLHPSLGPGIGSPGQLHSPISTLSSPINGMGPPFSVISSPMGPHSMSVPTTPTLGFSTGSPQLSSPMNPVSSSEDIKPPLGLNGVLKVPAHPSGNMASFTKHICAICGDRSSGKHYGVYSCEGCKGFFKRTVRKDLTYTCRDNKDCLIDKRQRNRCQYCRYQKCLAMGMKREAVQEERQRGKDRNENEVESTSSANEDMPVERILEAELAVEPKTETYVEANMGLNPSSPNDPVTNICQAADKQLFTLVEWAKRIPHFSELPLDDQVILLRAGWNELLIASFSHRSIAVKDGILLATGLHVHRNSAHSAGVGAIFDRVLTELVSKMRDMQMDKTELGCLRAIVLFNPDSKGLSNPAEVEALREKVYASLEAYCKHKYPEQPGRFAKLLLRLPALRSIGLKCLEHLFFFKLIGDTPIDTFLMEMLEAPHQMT
In short: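 Interaction of Nurr1 with RXRα read as reconstituted reporter fluorescence in a HEK293T fragment-complementation system, 8 h post-treatment; increase over DMSO baseline analysed.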

[6] = biological target: Peroxisome proliferator-activated receptor gamma (Homo sapiens) (UniProt P37231); experiment: OT_PPARg_PPARgSRC1_0480: Odyssey Thera (OT) 8-hour Protein-Complementation Assay for Peroxisome Proliferator-activated Receptor Gamma / SRC-1 Co-activator (AID 2283387);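 also: nuclear to cytoplasmic split Venus YFP fluorescence ratio reporting PPARg SRC-1 interaction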
In short: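 Read-out: 488 nm N/C fluorescence ratio from complemented Venus YFP fragments, ≥350 cells per image, gain-of-signal fitted against DMSO baseline. Fusions of PPARg/SRC-1 with IFP1/IFP2 expressed transiently in HEK293T; compounds applied 8 h.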

[7] = biological target: guinea pig Sigma Receptor, Non-selective Binding, SIGMAR1 (gene 100135589) (UniProt Q60492); experiment: NVS_OR_gSIGMA_NonSelective: NovaScreen (NVS) Nuclear Receptor Binding Assay for guinea pig Sigma Receptor, Non-selective Binding (AID 2283367)
Chain of guinea pig Sigma Receptor, Non-selective Binding, SIGMAR1 (gene 100135589) (Q60492 whole entry, looked up): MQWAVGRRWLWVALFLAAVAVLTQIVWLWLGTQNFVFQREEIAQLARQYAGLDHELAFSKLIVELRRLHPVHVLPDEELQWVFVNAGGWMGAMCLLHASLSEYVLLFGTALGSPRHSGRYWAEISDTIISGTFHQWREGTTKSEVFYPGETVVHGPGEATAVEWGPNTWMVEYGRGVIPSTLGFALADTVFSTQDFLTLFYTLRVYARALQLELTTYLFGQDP
In short: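 Test chemicals were screened in duplicate at 25 uM, then in concentration series if active, against radioligand binding to guinea pig brain membranes; filtration and scintillation counting at 1 h measured remaining bound ligand.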

[8] = test system: guinea pig Dopamine Transporter (DAT), gene 100714898; experiment: NVS_TR_gDAT: NovaScreen (NVS) Transporter Assay for guinea pig Dopamine Transporter (DAT) (AID 2283369);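 also: active compounds lower bound radioligand signal relative to DMSO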
In short: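 Radioligand displacement on membranes from guinea pig striatum, 2 h exposure, bound label counted by filtration and scintillation. Tested at 25 uM in duplicate, then actives in concentration series to 50 uM; DMSO as negative control.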

[9] = biological target: human Dopamine Transporter (DAT), SLC6A3 (gene 6531) (UniProt Q01959); experiment: NVS_TR_hDAT: NovaScreen (NVS) Transporter Assay for human Dopamine Transporter (DAT) (AID 2283374);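 also: activity means loss of bound radioligand signal relative to DMSO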
Chain of human Dopamine Transporter (DAT), SLC6A3 (gene 6531) (Q01959 whole entry, looked up): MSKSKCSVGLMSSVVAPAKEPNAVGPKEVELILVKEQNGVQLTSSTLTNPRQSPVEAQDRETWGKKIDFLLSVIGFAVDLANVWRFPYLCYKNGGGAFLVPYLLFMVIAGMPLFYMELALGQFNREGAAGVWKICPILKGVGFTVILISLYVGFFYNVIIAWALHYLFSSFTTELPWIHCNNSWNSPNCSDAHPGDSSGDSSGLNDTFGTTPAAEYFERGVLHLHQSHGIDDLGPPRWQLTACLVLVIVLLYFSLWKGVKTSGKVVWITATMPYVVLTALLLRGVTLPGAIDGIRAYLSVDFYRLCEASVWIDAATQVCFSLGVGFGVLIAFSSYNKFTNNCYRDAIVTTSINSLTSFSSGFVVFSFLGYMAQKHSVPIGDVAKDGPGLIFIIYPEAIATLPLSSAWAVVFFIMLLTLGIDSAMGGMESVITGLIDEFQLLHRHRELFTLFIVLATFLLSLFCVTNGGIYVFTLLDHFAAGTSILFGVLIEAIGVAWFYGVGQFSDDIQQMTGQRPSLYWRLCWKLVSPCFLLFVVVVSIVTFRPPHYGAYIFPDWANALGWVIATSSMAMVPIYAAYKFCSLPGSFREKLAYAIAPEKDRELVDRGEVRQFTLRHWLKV
In short: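 Extracted human SLC6A3 protein incubated 1 h with radioligand and test chemical; bound fraction separated on filters and counted. Single 25 uM duplicate screen preceded concentration-response follow-up; positive and negative controls on every plate.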

[10] = biological target: human Norepinephrine Transporter (NET), SLC6A2 (gene 6530) (UniProt P23975); experiment: NVS_TR_hNET: NovaScreen (NVS) Transporter Assay for human Norepinephrine Transporter (NET) (AID 2283377);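 also: cell-free membrane protein extracted from CHO cells expressing human NET; displacement of radioligand from human NET seen as loss of scintillation signal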
Chain of human Norepinephrine Transporter (NET), SLC6A2 (gene 6530) (P23975 whole entry, looked up): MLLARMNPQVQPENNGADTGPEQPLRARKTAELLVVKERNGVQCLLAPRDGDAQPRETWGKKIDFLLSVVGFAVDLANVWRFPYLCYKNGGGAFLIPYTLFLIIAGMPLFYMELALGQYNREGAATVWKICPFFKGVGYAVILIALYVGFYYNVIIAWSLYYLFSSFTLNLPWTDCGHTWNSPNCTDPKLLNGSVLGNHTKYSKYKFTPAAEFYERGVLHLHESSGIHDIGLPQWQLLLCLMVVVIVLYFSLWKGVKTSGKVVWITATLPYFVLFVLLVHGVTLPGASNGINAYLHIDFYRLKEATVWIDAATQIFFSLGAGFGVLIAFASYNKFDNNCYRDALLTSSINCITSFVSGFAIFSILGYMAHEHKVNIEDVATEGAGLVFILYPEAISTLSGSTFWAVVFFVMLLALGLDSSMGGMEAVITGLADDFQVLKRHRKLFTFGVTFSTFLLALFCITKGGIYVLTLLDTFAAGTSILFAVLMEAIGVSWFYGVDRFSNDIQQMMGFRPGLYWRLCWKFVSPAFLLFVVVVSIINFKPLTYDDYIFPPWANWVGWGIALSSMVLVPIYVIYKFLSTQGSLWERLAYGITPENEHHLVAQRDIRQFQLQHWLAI
In short: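 In this cell-free binding screen, chemicals at 25 uM (duplicate) compete with a radioligand for CHO-derived human NET over 1 hour, with filter-based radiodetection.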

[11] = biological target: mouse Estrogen Receptor alpha (Era), Esr1 (gene 13982) (UniProt P19785); experiment: NVS_NR_mERa: NovaScreen (NVS) Nuclear Receptor Binding Assay for mouse Estrogen Receptor alpha (Era) (AID 2283378);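 also: hit means loss of bound radioligand signal relative to DMSO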
In short: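 Filter radiodetection of radioligand displacement from extracted receptor protein, measured 18 h post-dose. Single 25 uM concentration in duplicate initially, with concentration-series follow-up. Binding loss fitted relative to DMSO.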

[12] = biological target: Bile acid receptor (Homo sapiens) (UniProt Q96RI1); experiment: OT_FXR_FXRSRC1_0480: Odyssey Thera (OT) 8-hour HEK293T Protein-Complementation Assay for Farnesoid X receptor/SRC-1 Co-activator (AID 2283383)
Chain of Bile acid receptor (Homo sapiens) (Q96RI1 whole entry, looked up, the tested form may be a part): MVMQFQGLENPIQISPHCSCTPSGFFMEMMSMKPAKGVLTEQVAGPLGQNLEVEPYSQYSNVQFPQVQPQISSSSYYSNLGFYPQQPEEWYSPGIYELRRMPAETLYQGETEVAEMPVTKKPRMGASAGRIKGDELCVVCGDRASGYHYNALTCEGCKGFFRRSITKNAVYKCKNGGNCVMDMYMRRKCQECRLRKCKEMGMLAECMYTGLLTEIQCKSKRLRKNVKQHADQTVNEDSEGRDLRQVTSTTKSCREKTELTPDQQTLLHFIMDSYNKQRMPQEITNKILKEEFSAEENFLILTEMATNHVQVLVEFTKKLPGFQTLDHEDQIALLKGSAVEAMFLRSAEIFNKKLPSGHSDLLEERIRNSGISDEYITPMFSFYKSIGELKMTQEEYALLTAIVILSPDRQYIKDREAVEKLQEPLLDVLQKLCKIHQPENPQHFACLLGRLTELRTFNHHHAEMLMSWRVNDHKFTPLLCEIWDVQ
In short: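 Binding of FXR to coactivator SRC-1 was read as fluorescence from a reconstituted split reporter in HEK293T cells, 8 h after chemical addition. Only increases in signal versus DMSO were fit.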

[13] = biological target: Bile acid receptor (Homo sapiens) (UniProt Q96RI1); experiment: OT_FXR_FXRSRC1_1440: Odyssey Thera (OT) 24-hour HEK293T Protein-Complementation Assay for Farnesoid X receptor/SRC-1 Co-activator (AID 2283384)
In short: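 Protein-fragment complementation: FXR and SRC-1 fused to reporter fragments that reassemble on interaction, read by fluorescence intensity. Human HEK293T cells measured 24 h post-dose; positive-direction fit versus DMSO.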

[14] = biological target: Agonist Androgen Response Element (ARE), AR (gene 367) (UniProt P10275); experiment: OT_AR_ARELUC_AG_1440: Odyssey Thera (OT) 24-hour CHO-K1 Luciferase Assay for Agonist Androgen Response Element (ARE) (AID 2283379)
Chain of Agonist Androgen Response Element (ARE), AR (gene 367) (P10275 whole entry, looked up): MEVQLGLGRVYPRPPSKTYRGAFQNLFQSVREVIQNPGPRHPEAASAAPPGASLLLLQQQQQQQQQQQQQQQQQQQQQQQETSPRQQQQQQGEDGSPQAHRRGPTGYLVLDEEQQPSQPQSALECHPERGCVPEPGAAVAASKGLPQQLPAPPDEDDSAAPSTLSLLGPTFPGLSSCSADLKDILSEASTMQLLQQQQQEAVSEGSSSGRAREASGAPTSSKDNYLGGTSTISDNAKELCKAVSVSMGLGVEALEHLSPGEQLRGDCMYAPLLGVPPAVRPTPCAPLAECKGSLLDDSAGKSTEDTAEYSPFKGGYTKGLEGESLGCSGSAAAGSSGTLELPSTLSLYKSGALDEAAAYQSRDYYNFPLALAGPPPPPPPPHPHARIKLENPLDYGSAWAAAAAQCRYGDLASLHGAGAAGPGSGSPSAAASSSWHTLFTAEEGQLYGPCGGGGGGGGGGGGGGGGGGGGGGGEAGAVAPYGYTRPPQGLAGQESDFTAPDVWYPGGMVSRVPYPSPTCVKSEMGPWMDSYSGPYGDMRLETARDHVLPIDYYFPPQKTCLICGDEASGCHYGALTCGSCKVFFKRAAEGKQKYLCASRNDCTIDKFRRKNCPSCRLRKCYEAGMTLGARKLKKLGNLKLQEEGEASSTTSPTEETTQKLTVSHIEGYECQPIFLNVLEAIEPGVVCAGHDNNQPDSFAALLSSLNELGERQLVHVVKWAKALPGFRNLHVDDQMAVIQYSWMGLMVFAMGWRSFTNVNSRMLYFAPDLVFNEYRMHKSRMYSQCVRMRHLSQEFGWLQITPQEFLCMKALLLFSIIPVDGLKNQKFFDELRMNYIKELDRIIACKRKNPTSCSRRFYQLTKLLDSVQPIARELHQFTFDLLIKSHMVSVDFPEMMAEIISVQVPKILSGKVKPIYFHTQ
In short: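 Luminescence increase above DMSO, read after a 24 h compound treatment of CHO-K1 cells expressing an androgen response element luciferase reporter, gives the single primary endpoint; concentration-response fitting used the positive direction.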

[15] = biological target: Retinoic acid receptor RXR-alpha (Homo sapiens) (UniProt P19793); experiment: OT_NURR1_NURR1RXRa_1440: Odyssey Thera (OT) 24-hour HEK293T Protein Complementation Assay for Nurr1/retinoid X receptor (RXR) (AID 2283386)
In short: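 Gain in fluorescence, fitted relative to DMSO, reflects Nurr1–RXRα association in HEK293T cells after 24 h dosing. Bait and prey are each linked to a reporter-protein fragment that reassembles on interaction.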

Measured: AC50

O=C1C(Cl)=C(Cl)C(=O)c2ccccc21
inactive: [1] | [2] | [3] | [4]
active: [5] 11.4 µM | [6] 11.8 µM

Nc1ccc(-c2ccc(N)c(Cl)c2)cc1Cl
active: [7] 32.5 µM | [8] 3.73 µM | [9] 1.63 µM | [10] 3.04 µM

C(=NC1CCCCC1)=NC1CCCCC1
active: [7] 30.8 µM

CCC(C)(C)c1ccc(O)c(C(C)(C)CC)c1
inactive: [1] | [2] | [3] | [4] | [6]

COP(=O)(OC)O/C(=C\Cl)c1cc(Cl)c(Cl)cc1Cl
inactive: [1] | [11] | [3] | [4] | [12] | [13] | [6]
active: [5] 4.45 µM

O=C1C2(Cl)C3(Cl)C4(Cl)C(Cl)(Cl)C5(Cl)C3(Cl)C1(Cl)C5(Cl)C24Cl (stereo not drawn)
inactive: [1] | [14] | [6]
active: [10] 1.57 µM and 1.82 µM and 869 nM | [12] 10.7 µM | [13] 10.8 µM

CC(C)C1CCC(Cc2ccc(Cl)cc2)C1(O)Cn1cncn1 (stereo not drawn)
inactive: [1] | [2] | [3] | [6]
active: [4] 90.2 µM | [13] 11.2 µM

COP(=S)(OC)Oc1ccc(Sc2ccc(OP(=S)(OC)OC)cc2)cc1
inactive: [1] | [14] | [3] | [4] | [5] | [6]
active: [1] 0.13 µM | [10] 1.39 µM | [2] 33.8 µM

ClC1(Cl)C2(Cl)C3(Cl)C4(Cl)C(Cl)(Cl)C5(Cl)C3(Cl)C1(Cl)C5(Cl)C24Cl (stereo not drawn)
not listed: [2] | [7] | [8] | [9] | [10] | [11]
inactive: all other assays above

Oc1ccc(-c2ccccc2)cc1
active: [8] 11.9 µM | [9] 10.7 µM | [11] 17.7 µM | [2] 11.8 µM | [12] 33.3 µM | [13] 33.3 µM | [15] 50 µM
inactive: [5] | [6]

C[C@H]1CCCC(=O)CCC/C=C/c2cc(O)cc(O)c2C(=O)O1
inactive: [6]
active: [1] 2.15 µM | [2] 0.0449 µM | [3] 0.103 µM | [4] 0.0915 µM
